PubChem BioAssay
Where “and” joins values, the source holds several entries; their conditions need not be identical. Identical values can stand only once. Calls of active or inactive are those of the source.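 Rule for the calls, unless noted: active = normalized viability below 100% at a tested concentration; inactive = the rest.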

What was measured:
[1] = Wnt pathway potentiators raising nuclear beta-catenin – imaging, WNT3A-conditioned medium, mouse C2C12, NPC library, primary screen (AID 1117326; in the data active = nuclear beta-catenin stimulation mostly above about 4.2%, no sharp cut-off; inactive = mostly below about 10%); settings: stronger effect = higher value
[2] = stimulators of insulin release from INS-1E, primary screen, cell-based, 5 mM glucose, NPC library (AID 1117329;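 active = compound raises insulin release from rat beta cells at 5 mM glucose, no numeric limit stated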); settings: rat INS-1E insulin secretion, at 10 µM, stronger effect = higher value
[3] = growth inhibition of GSK3B-pretreated HCT116 cells – cell-based, CellTiter-Glo, 0.2 to 20 µM (AID 1117336;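 active = compounds lowering colon cancer cell viability after pretreatment blocking the GSK3B kinase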); settings: HCT116 viability after GSK3B inhibitor, at 20 µM, stronger effect = higher value
[4] = inhibition of endothelial tube formation, primary screen, imaging, VEGF stimulated, CD31 staining, tube area, NPC library (AID 1117340;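 active = compound that reduces growth-factor-driven endothelial tube area in a mixed cell culture, no cutoff stated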); settings: VEGF-stimulated ADSC/ECFC co-culture, at 10 µM, stronger effect = higher value
[5] = GLP1 release stimulators, primary, NCI-H716, NPC library (AID 1117341;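 active = compound raises GLP1 secretion from the human gut endocrine cells, with no numeric limit stated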); settings: NCI-H716 cells, at 10 µM, stronger effect = higher value
[6] = HCT116 colon cancer cell growth inhibition, primary screen, CellTiter-Glo luminescence, NPC library (AID 1117342;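 active = compounds that lower survival of HCT116 colon cancer cells in the luminescence readout, no numeric limit stated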); settings: at 20 µM (top of the series)
[7] = reduced SW480 viability measured with CellTiter-Glo, NPC library, primary (AID 1117343;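 active = compounds that lower viability of the colon cancer cells in the luminescence readout, with no numeric limit stated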); settings: CellTiter-Glo luminescence; at 20 µM (top of the series) unless noted
[8] = NPC library primary testing for decreased DLD-1 cell viability via CellTiter-Glo (AID 1117346;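 active = compounds that lower survival of DLD-1 colon cancer cells in the luminescence readout, no cutoff given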); settings: DLD-1 viability, CellTiter-Glo luminescence; at 20 µM (top of the series)
[9] = target: NAD(+) hydrolase SARM1 (Homo sapiens) (UniProt Q6SZW1); test: blocking NAD cleavage by SARM1 SAM-TIR – cell lysate, NAD-Glo luminescence (AID 1508614;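 active = compound whose remaining NAD level is above about 45 nM, limit read from the data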;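 note: higher remaining NAD means stronger inhibition of SARM1 NADase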); settings: SAM-TIR HEK293T lysate NADase, at 1 µM, stronger effect = higher value
[10] = MELAS cybrid and Rieske KO viability enhancers – cell-based, MELAS cybrids, Rieske KO mouse fibroblasts, CellTiter-Glo, primary screen (AID 1508586;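 active = mean z-score across replicates of 1.96 or higher in either the MELAS or the Rieske mutant cell line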;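 note: z relative to plate mean and SD of compound and empty wells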); settings: low glucose
[11] = target: Mitogen-activated protein kinase 7 (Homo sapiens) (UniProt Q13164); test: Gal4-ERK5 driven luciferase induction – cell-based, HTS, primary screen (AID 1508626;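 active = luciferase signal above three times the same-plate solvent-only control wells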;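 note: luciferase driven by Gal4-ERK5 fusion binding five Gal4 sites before minimal TATA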); settings: HeLa Gal4-ERK5 transactivation, 18 h, at 5 µM, stronger effect = higher value
[12] = P. berghei load reduction in hepatocytes – cell-based, HepG2, luciferase luminescence, HepG2 viability, primary screen (AID 624349; in the data active = parasite load remaining mostly below about 12%, no sharp cut-off; inactive = mostly above about 10%;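 note: 100% = mean of DMSO negative control wells on the same plate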); settings: P. berghei liver stage in HepG2, luciferase luminescence, concentration not given here; parasite load remaining: stronger effect = lower value; viability: measured here: HepG2 viability without parasites
[13] = drug combination growth inhibition, ovarian cancer – cell-based, oncology-focused library, rucaparib conditional, profiling panel (AID 1508598); settings: patient-derived ovarian cancer cells, CellTiter-Glo viability, 144 h, stronger effect = lower value
[14] = MELAS cybrid survival, CellTiter-Glo 48 h, stronger effect = higher value
[15] = Rieske KO mouse fibroblast survival, CellTiter-Glo 72 h

Sequence of NAD(+) hydrolase SARM1 (Homo sapiens) (Q6SZW1 whole entry, looked up): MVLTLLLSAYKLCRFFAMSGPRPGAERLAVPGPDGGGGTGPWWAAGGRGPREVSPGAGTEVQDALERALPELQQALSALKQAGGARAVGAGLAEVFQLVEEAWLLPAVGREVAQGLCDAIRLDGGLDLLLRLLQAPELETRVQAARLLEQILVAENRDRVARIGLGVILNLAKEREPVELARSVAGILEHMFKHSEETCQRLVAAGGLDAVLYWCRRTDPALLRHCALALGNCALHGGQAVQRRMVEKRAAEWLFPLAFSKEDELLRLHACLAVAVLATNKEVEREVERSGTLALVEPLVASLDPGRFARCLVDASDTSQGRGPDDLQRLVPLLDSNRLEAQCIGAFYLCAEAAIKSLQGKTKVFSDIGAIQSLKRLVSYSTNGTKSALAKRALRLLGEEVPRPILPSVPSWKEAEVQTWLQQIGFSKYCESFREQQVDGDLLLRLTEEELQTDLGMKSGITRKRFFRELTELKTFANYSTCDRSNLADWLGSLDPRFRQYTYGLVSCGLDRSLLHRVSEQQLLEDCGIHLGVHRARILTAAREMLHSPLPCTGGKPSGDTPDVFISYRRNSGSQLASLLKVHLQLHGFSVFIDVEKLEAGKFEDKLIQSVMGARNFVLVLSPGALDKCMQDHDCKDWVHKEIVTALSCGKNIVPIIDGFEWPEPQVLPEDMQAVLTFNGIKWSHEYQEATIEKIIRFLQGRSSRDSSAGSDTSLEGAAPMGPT
Sequence of Mitogen-activated protein kinase 7 (Homo sapiens) (Q13164 whole entry, looked up, the tested form may be a part): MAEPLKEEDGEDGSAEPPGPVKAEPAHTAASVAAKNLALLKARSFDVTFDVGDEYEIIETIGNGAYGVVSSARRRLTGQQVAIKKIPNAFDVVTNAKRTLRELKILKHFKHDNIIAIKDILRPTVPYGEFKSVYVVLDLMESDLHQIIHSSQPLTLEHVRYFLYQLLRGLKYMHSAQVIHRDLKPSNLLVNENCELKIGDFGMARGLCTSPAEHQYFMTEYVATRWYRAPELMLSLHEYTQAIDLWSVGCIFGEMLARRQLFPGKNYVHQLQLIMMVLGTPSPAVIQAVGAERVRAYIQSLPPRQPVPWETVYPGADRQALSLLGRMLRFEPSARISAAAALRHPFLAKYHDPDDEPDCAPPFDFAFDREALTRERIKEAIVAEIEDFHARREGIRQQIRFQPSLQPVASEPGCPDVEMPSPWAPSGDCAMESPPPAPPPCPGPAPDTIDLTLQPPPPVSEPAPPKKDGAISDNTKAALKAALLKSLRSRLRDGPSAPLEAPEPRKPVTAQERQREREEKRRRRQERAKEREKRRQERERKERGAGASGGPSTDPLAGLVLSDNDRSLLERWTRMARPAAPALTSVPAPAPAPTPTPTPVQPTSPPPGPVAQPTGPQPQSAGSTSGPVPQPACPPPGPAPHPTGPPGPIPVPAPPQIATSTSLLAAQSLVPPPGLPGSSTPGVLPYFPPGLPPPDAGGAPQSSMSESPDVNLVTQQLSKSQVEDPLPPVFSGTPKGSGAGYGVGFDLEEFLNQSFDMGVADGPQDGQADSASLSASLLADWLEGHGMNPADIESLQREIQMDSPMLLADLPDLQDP

C#C[C@]1(O)CC[C@H]2[C@@H]3CCc4cc(OC5CCCC5)ccc4[C@H]3CC[C@@]21C
0.5%: nuclear beta-catenin stimulation ([1]; stimulation, at 2 µM)
inactive: insulin secretion stimulation [2] 0.3% | remaining NAD [9] 10 nM
active: nuclear beta-catenin stimulation ([1]; at 10 µM) 54.3% | viability decrease [3] 102% | tube area decrease [4] 46.9% | GLP1 secretion stimulation [5] 32.5% | inhibition of viability [6] 101% | viability decrease (inhibition) [7] 145% | viability decrease (inhibition) [8] 105%

NC(=O)C(c1ccccc1)(c1ccccc1)[C@@H]1CCN(CCc2ccc3c(c2)CCO3)C1
-1.37: z-score [10, 15]
inactive: nuclear beta-catenin stimulation ([1]; at 10 µM) 0.1% | insulin secretion stimulation [2] 16% | viability decrease [3] -129% | tube area decrease [4] 25.4% | GLP1 secretion stimulation [5] 0.9% | inhibition of viability [6] 35.1% | viability decrease (inhibition) [7] 22.8% | viability decrease (inhibition) [8] 12.4% | z-score [10, 14] -1.84 | remaining NAD [9] 10 nM | luciferase signal [11] 108 AU
1.7%: nuclear beta-catenin stimulation ([1]; stimulation, at 2 µM)

CO/N=C(\C(=O)N[C@@H]1C(=O)N2C(C(=O)O)=C(CSc3nc(=O)c(O)nn3C)CS[C@H]12)c1csc(N)n1
inactive: nuclear beta-catenin stimulation ([1]; at 10 µM) -1.8% | insulin secretion stimulation [2] 0% | viability decrease [3] -26.6% | tube area decrease [4] -1.5% | GLP1 secretion stimulation [5] -1.7% | inhibition of viability [6] -9.17% | viability decrease (inhibition) [7] 8.2% | viability decrease (inhibition) [8] -15.1% | remaining NAD [9] 10 nM
-0.3%: nuclear beta-catenin stimulation ([1]; stimulation, at 2 µM)

O=C(NCCCN1CCOCC1)c1ccc(Cl)cc1
1%: nuclear beta-catenin stimulation ([1]; stimulation, at 2 µM)
inactive: nuclear beta-catenin stimulation ([1]; at 10 µM) 0.6% | insulin secretion stimulation [2] 1.5% | viability decrease [3] 1.5% | tube area decrease [4] 12.7% | GLP1 secretion stimulation [5] -0.3% | inhibition of viability [6] 0% | viability decrease (inhibition) [7] 18.6% | viability decrease (inhibition) [8] 1.05% | remaining NAD [9] 10 nM

CCOCCn1c(N2CCCN(C)CC2)nc2ccccc21
1%: nuclear beta-catenin stimulation ([1]; stimulation, at 2 µM)
-0.184: z-score [10, 15]
inactive: nuclear beta-catenin stimulation ([1]; at 10 µM) -1.8% | insulin secretion stimulation [2] 4.3% | viability decrease [3] -10.6% | tube area decrease [4] 3.4% | GLP1 secretion stimulation [5] -2.3% | inhibition of viability [6] 8.5% | viability decrease (inhibition) [7] 6% | viability decrease (inhibition) [8] -4.3% | z-score [10, 14] 0.35

O=C1NCN(c2ccccc2)C12CCN(CCCC(c1ccc(F)cc1)c1ccc(F)cc1)CC2
0.391 and -0.284: z-score [10, 15]
89.8% and 100%: viability [12]
2.1%: nuclear beta-catenin stimulation ([1]; stimulation, at 2 µM)
active: viability decrease [3] 99.7% | tube area decrease [4] 109% | inhibition of viability [6] 99.6% | viability decrease (inhibition) [7] 103% | viability decrease (inhibition) [8] 102%
inactive: parasite load remaining [12] 45.3% and 31.6% | nuclear beta-catenin stimulation ([1]; at 10 µM) 31.6% | insulin secretion stimulation [2] 2.5% | GLP1 secretion stimulation [5] -0.5% | z-score [10, 14] -1.7 and 0.321

O=C(OCCOCCO)c1ccccc1Nc1cccc(C(F)(F)F)c1
-0.5%: nuclear beta-catenin stimulation ([1]; stimulation, at 2 µM)
inactive: nuclear beta-catenin stimulation ([1]; at 10 µM) -1.7% | insulin secretion stimulation [2] 0.3% | tube area decrease [4] 13.5% | GLP1 secretion stimulation [5] -1.6% | viability decrease (inhibition) [8] 45.7% | z-score [10, 14] 0.681
active: viability decrease [3] 79.4% | inhibition of viability [6] 81.8% | viability decrease (inhibition) [7] 54.2%
0.111: z-score [10, 15]

O=c1[nH]c(=O)n([C@H]2CCCO2)cc1F
active: viability ([13]; at 0.00488 µM, OCI-P5x cells, with rucaparib 20 µM, 100% = cells with rucaparib alone) 96% | viability ([13]; at 0.0195 µM, OCI-P5x cells, with rucaparib 20 µM, 100% = cells with rucaparib alone) 94.8% | viability ([13]; at 0.0195 µM, OCI-P5x cells, without rucaparib) 99.2% | viability ([13]; at 0.313 µM, OCI-C5x cells, with rucaparib 10 µM, 100% = cells with rucaparib alone) 31.7% | viability ([13]; at 0.313 µM, OCI-C5x cells, without rucaparib) 24.1% | viability ([13]; at 0.313 µM, OCI-P5x cells, with rucaparib 20 µM, 100% = cells with rucaparib alone) 47.7% | viability ([13]; at 0.313 µM, OCI-P5x cells, without rucaparib) 16.2% | viability ([13]; at 1.25 µM, OCI-P5x cells, with rucaparib 20 µM, 100% = cells with rucaparib alone) 97.8% | viability ([13]; at 1.25 µM, OCI-P5x cells, without rucaparib) 97.2% | viability ([13]; at 5 µM, OCI-P5x cells, with rucaparib 20 µM, 100% = cells with rucaparib alone) 87.8% | viability ([13]; at 5 µM, OCI-P5x cells, without rucaparib) 94.3%
inactive: nuclear beta-catenin stimulation ([1]; at 10 µM) 0.6% | insulin secretion stimulation [2] -1.4% | viability decrease [3] 6% | tube area decrease [4] 3.6% | GLP1 secretion stimulation [5] -1.7% | inhibition of viability [6] 16% | viability decrease (inhibition) [7] 13.4% | viability decrease (inhibition) [8] 11.5% | viability ([13]; at 0.000305 µM, OCI-C5x cells, with rucaparib 10 µM, 100% = cells with rucaparib alone) 106% | viability ([13]; at 0.000305 µM, OCI-C5x cells, without rucaparib) 122% | viability ([13]; at 0.000305 µM, OCI-P5x cells, with rucaparib 20 µM, 100% = cells with rucaparib alone) 115% | viability ([13]; at 0.000305 µM, OCI-P5x cells, without rucaparib) 110% | viability ([13]; at 0.00122 µM, OCI-C5x cells, with rucaparib 10 µM, 100% = cells with rucaparib alone) 119% | viability ([13]; at 0.00122 µM, OCI-C5x cells, without rucaparib) 122% | viability ([13]; at 0.00122 µM, OCI-P5x cells, with rucaparib 20 µM, 100% = cells with rucaparib alone) 106% | viability ([13]; at 0.00122 µM, OCI-P5x cells, without rucaparib) 107% | viability ([13]; at 0.00488 µM, OCI-C5x cells, with rucaparib 10 µM, 100% = cells with rucaparib alone) 103% | viability ([13]; at 0.00488 µM, OCI-C5x cells, without rucaparib) 127% | viability ([13]; at 0.00488 µM, OCI-P5x cells, without rucaparib) 106% | viability ([13]; at 0.0195 µM, OCI-C5x cells, with rucaparib 10 µM, 100% = cells with rucaparib alone) 107% | viability ([13]; at 0.0195 µM, OCI-C5x cells, without rucaparib) 121% | viability ([13]; at 0.0781 µM, OCI-C5x cells, with rucaparib 10 µM, 100% = cells with rucaparib alone) 104% | viability ([13]; at 0.0781 µM, OCI-C5x cells, without rucaparib) 112% | viability ([13]; at 0.0781 µM, OCI-P5x cells, with rucaparib 20 µM, 100% = cells with rucaparib alone) 106% | viability ([13]; at 0.0781 µM, OCI-P5x cells, without rucaparib) 107% | viability ([13]; at 1.25 µM, OCI-C5x cells, with rucaparib 10 µM, 100% = cells with rucaparib alone) 110% | viability ([13]; at 1.25 µM, OCI-C5x cells, without rucaparib) 115% | viability ([13]; at 5 µM, OCI-C5x cells, with rucaparib 10 µM, 100% = cells with rucaparib alone) 133% | viability ([13]; at 5 µM, OCI-C5x cells, without rucaparib) 111%
0.4%: nuclear beta-catenin stimulation ([1]; stimulation, at 2 µM)

COc1cc(O)c(C(=O)c2ccccc2)cc1S(=O)(=O)O
inactive: nuclear beta-catenin stimulation ([1]; at 10 µM) -0.8% | insulin secretion stimulation [2] -1.1% | viability decrease [3] -7.35% | tube area decrease [4] -4.4% | GLP1 secretion stimulation [5] -0.7% | inhibition of viability [6] -1.4% | viability decrease (inhibition) [7] -19.9% | viability decrease (inhibition) [8] 4.15% | remaining NAD [9] 10 nM
0.1%: nuclear beta-catenin stimulation ([1]; stimulation, at 2 µM)

O=P(O)(O)C(Cl)(Cl)P(=O)(O)O
0.9%: nuclear beta-catenin stimulation ([1]; stimulation, at 2 µM)
-0.285: z-score [10, 15]
inactive: parasite load remaining [12] 33.9% | nuclear beta-catenin stimulation ([1]; at 10 µM) 1% | insulin secretion stimulation [2] 5.1% | viability decrease [3] -1.2% | tube area decrease [4] 26.4% | GLP1 secretion stimulation [5] -4.3% | inhibition of viability [6] 11.1% | viability decrease (inhibition) [7] 26.6% | viability decrease (inhibition) [8] -2.9% | z-score [10, 14] 0.218
100%: viability [12]

NC(=O)N[C@@H](CCC(=O)O)C(=O)O
inactive: nuclear beta-catenin stimulation ([1]; at 10 µM) -0.1% | insulin secretion stimulation [2] 0.3% | viability decrease [3] 11.1% | tube area decrease [4] -22.3% | GLP1 secretion stimulation [5] -2.5% | inhibition of viability [6] 4.1% | viability decrease (inhibition) [7] -6.5% | viability decrease (inhibition) [8] 1% | remaining NAD [9] 10 nM
-1%: nuclear beta-catenin stimulation ([1]; stimulation, at 2 µM)

CCC1C(=O)OCC1Cc1cncn1C (stereo unspecified)
20%: nuclear beta-catenin stimulation ([1]; stimulation, at 2 µM)
inactive: nuclear beta-catenin stimulation ([1]; at 10 µM) 0.7% | insulin secretion stimulation [2] 3.7% | viability decrease [3] 2.7% | GLP1 secretion stimulation [5] 1.2% | inhibition of viability [6] 8.9% | viability decrease (inhibition) [7] -14.8% | viability decrease (inhibition) [8] -20.6%
active: tube area decrease [4] -1.1%
